Experimental data taken from PubChem BioAssay (NCATS).
Values without a mark were called inactive. Results filed as inconclusive are left out. A call without a number means that no potency is given here. Activity calls are given as the source filed them. Calls come from the whole dose curve; as a rule, active = well fitted curve in the direction sought with a large enough effect; inconclusive = small, poorly fitted or top-dose-only effect, or another doubt; inactive = no such curve, though single readings can be large; an effect the other way counts as inactive or inconclusive.

Columns and labels:
[1] = molecular target: Glutathione peroxidase 1 (Homo sapiens) (UniProt P07203); assay: Primary qHTS Assay for Inhibitors of Recombinant Selenoprotein Glutathione Peroxidase 1 (GPX1) (AID 1845191); note: nearly all actives have a fitted effect of over 65% in size
Outline: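 10 nM GPX1 + cpd, 30 min RT; start w/ 1 mM GSH, 0.5 mM cumene hydroperoxide, 0.5 mM NADPH, 100 nM GR, 0.01% BSA; buffer 50 mM Tris-HCl pH 7.5, 2 mM EDTA, 150 mM NaCl; Fl 340/450, 0 & 15 min.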

[2] = molecular target: Phospholipid hydroperoxide glutathione peroxidase GPX4 (Homo sapiens) (UniProt P36969); assay: Primary qHTS Assay for Inhibitors of Recombinant Selenoprotein Glutathione Peroxidase 4 (GPX4) (AID 1845192); note: nearly all actives have a fitted effect of over 65% in size; for activity change, negative = inhibition: series mostly up to about 50 µM
Outline: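 NADPH consumption, followed by fluorescence at 340/450 nm between 0 and 15 min, reports GPX4 activity via coupled glutathione reductase (100 nM). Enzyme 200 nM was pre-exposed to compound 30 min; 0.5 mM cumene hydroperoxide and 1 mM GSH served as substrates.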

[3] = molecular target: Luciferin 4-monooxygenase (Photinus pyralis) (UniProt P08659); assay: Primary firefly luciferase (FLuc) qHTS assay for identification of artifact compounds. (AID 1845220); note: nearly all actives have a fitted effect of over 60% in size; for activity change, negative = inhibition: series mostly up to about 54 µM
Outline: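 Cell-free, 1536-well qHTS. Buffer pH 7.6 with 0.01% Tween-20 and 0.05% BSA; 10 uM D-luciferin, 10 uM ATP; 10 nM P. pyralis luciferase; luminescence after 5 min.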

[4] = Primary fluorescence-based thiol-reactive (MSTI) qHTS assay for identification of artifact compounds. (AID 1845221); note: nearly all actives have a fitted effect of over 65% in size; note: potency is the fitted concentration of half-maximal effect;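 for activity change, negative = thiol reactive: series mostly up to about 54 µM; thiol-reactive compounds lower the probe fluorescence signal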
Outline: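 First, 4 uM MSTI in 2% DMSO/PBS pH 7.4 was dispensed; next, compounds were added; then plates sat 1 h at room temperature without light. Finally, emission at 598 nm was recorded.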

[5] = test system: Nanoluciferase (engineered Oplophorus gracilirostris luciferase); assay: Primary Nanoluciferase (NLuc) qHTS assay for identification of artifact compounds. (AID 1845222); note: series mostly up to about 54 µM
Outline: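 Compounds are pinned into diluted (1:55) conditioned medium of NLuc-expressing S16 cells and held 15 min at room temperature protected from light. Nano-Glo substrate follows, and luminescence is read 5 min later.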

Sequence of Glutathione peroxidase 1 (Homo sapiens) (P07203 whole entry, looked up): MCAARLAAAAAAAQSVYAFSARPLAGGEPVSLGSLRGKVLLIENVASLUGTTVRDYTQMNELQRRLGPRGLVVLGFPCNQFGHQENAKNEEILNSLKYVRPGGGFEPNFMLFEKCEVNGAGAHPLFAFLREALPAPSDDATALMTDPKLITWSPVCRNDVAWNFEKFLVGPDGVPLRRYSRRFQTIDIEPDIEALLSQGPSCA
Sequence of Phospholipid hydroperoxide glutathione peroxidase GPX4 (Homo sapiens) (P36969 whole entry, looked up): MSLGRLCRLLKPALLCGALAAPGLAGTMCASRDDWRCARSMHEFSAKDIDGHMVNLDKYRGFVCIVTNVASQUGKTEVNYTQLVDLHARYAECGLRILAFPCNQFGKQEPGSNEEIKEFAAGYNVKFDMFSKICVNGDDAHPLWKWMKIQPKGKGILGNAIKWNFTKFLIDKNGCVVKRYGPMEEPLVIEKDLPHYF

Cc1ccc(Sc2cncc3sc(C(N)=O)cc23)cc1
Potency [1]: inactive
Potency [2]: inactive
Potency [3]: inactive
Potency [4]: inactive
Potency [5]: inactive

CCCOc1ccn2c(C(C)=O)cc(-c3ccccc3S(C)(=O)=O)c2c1
Potency [1]: inactive
Potency [2]: inactive
Potency [3]: inactive
Potency [4]: inactive
Potency [5]: inactive

C=C1CC2[C@]3(C)C(=C(O)C(=O)[C@@]2(C)[C@]2(C(=O)OC)C(=O)C(C)OC(=O)[C@@]12C)C(C)(C)C(=O)CC3O (stereo not given in full)
Potency [1]: inactive
Potency [2]: inactive
Potency [3]: inactive
Potency [4]: inactive
Potency [5]: inactive

CCOc1ccc(-c2ccc(Cn3c(CC(C)(C)C(=O)O)c(SC(C)(C)C)c4cc(OCc5ccc(C)cn5)ccc43)cc2)cn1
Potency [1]: inactive
Potency [2]: inactive
Potency [3]: inactive
Potency [4]: inactive
Potency [5]: inactive

COC(=O)CC[C@@H](C)[C@H]1CC[C@H]2[C@@H]3CC(=O)[C@H]4C[C@H](OC(C)=O)CC[C@]4(C)[C@H]3CC[C@]12C
Potency [1]: inactive
Potency [2]: inactive
Potency [3]: inactive
Potency [4]: inactive
Potency [5]: inactive

C=C1CCC(OC(C)=O)C2(C)CC3(O)OC(=O)C(C)=C3CC12 (stereo not given)
Potency [1]: inactive
Potency [2]: inactive
Potency [3]: inactive
Potency [4]: inactive
Potency [5]: inactive

CC(c1c[nH]c2ccccc12)C(O)C(=O)O (stereo not given)
Potency [1]: inactive
Potency [2]: inactive
Potency [3]: inactive
Potency [4]: 10.6 µM (active)
Potency [5]: inactive

C[C@]12C=CC(=O)C=C1CC[C@@H]1[C@@H]2[C@@H](O)C[C@@]2(C)[C@H]1CC[C@]2(O)C(=O)COC(=O)CCC(=O)O
Potency [1]: inactive
Potency [2]: inactive
Potency [3]: inactive
Potency [4]: inactive
Potency [5]: inactive

C=C1C(=O)OC2/C=C(\C)CC/C=C(\C(=O)O)CC/C=C(\C)CCC12 (stereo not given)
Potency [1]: inactive
Potency [2]: inactive
Potency [3]: inactive
Potency [4]: inactive
Potency [5]: inactive

COc1ccc(C(=O)O[C@H]2CC(C)=CC[C@@]3(C)[C@@H](OC(C)=O)C[C@@](O)(C(C)C)[C@H]23)cc1
Potency [1]: inactive
Potency [2]: inactive
Potency [3]: inactive
Potency [4]: inactive
Potency [5]: inactive

C=C1CCC2C(C)(COC3OC(COC(=O)CC(=O)O)C(O)C(O)C3O)CCCC2(C)C1CCC1=CCOC1=O (stereo not given)
Potency [1]: inactive
Potency [2]: inactive
Potency [3]: inactive
Potency [4]: inactive
Potency [5]: inactive

C[C@@H]1O[C@@H](O[C@H]2[C@H](OC(=O)[C@]34CCC(C)(C)C[C@H]3C3=CCC5[C@@]6(C)C[C@H](O)[C@H](O[C@@H]7O[C@H](CO)[C@@H](O[C@@H]8O[C@H](CO)[C@@H](O)[C@H](O)[C@H]8O)[C@H](O)[C@H]7O)[C@@](C)(CO)C6[C@H](O)C[C@@]5(C)[C@]3(C)C[C@H]4O)OC[C@H](O)[C@@H]2O)[C@H](O)[C@H](O)[C@H]1O[C@@H]1OC[C@@H](O)[C@H](O[C@@H]2OC[C@](O)(CO)[C@H]2O)[C@H]1O (stereo not given in full)
activity, negative = inhibition [1]: -19.6% [at 9.52 µM]
activity change, negative = inhibition [2]: -11% [at 9.73 µM]
activity change, negative = inhibition [3]: -27.8% [at 11.6 µM]
activity change, negative = thiol reactive [4]: -12.6% [at 11.5 µM]
activity, negative = inhibition [5]: 2.77% [at 11.6 µM]

CC1=CC2(O)/C=C/C(C)(O)CC(O)/C=C/C(=O)OC23C(=O)NC(CC(C)C)C3C1C (stereo not given)
Potency [1]: inactive
Potency [2]: inactive
Potency [3]: inactive
Potency [4]: inactive
Potency [5]: inactive

C=CC(C)(CC/C=C(\C)CC/C=C(\C)CC(O)/C=C(\C)C(=O)O)O[C@@H]1O[C@H](CO)[C@@H](O)[C@H](O)[C@H]1O[C@@H]1O[C@H](CO)[C@@H](O)[C@H](O)[C@H]1O (stereo not given in full)
Potency [1]: inactive
Potency [2]: inactive
Potency [3]: inactive
Potency [4]: inactive
Potency [5]: inactive

CC1(C)CCCC2(C)C3=C(C(=O)OC3O)C(O)CC12 (stereo not given)
Potency [1]: inactive
Potency [2]: inactive
Potency [3]: inactive
Potency [4]: inactive
Potency [5]: inactive

COC(=O)[C@]12C(=O)C(C)=C(O)[C@@]1(C)C(C)=CC1[C@@]34CC[C@@H](OC(C)=O)C(C)(C)C3[C@H](C[C@]12C)OC4=O (stereo not given in full)
Potency [1]: inactive
Potency [2]: inactive
Potency [3]: inactive
Potency [4]: inactive
Potency [5]: inactive

CC(=O)c1c(O)cc2c(c1C)C(=O)CC(O)C2 (stereo not given)
Potency [1]: inactive
Potency [2]: inactive
Potency [3]: inactive
Potency [4]: 10.6 µM (active)
Potency [5]: inactive

CCN[C@@H]1C[C@H](N)[C@@H](O[C@H]2OC(CN)=CC[C@H]2N)[C@H](O)[C@H]1O[C@H]1OC[C@](C)(O)[C@H](NC)[C@H]1O
Potency [1]: inactive
Potency [2]: inactive
Potency [3]: inactive
Potency [4]: inactive
Potency [5]: inactive

O=C(NC[C@H](O)CN1CCc2ccccc2C1)c1cc(NC2COC2)ncn1
Potency [1]: inactive
Potency [2]: inactive
Potency [3]: inactive
Potency [4]: inactive
Potency [5]: inactive

C[C@@H]1C(=O)O[C@H]2[C@H]1CC[C@@]1(C)C(=O)C=C[C@](C)(O)[C@H]21
Potency [1]: inactive
Potency [2]: inactive
Potency [3]: inactive
Potency [4]: 21.2 µM (active)
Potency [5]: inactive

CC(C)c1cc2c(c(O)c1O[C@@H]1O[C@H](CO)[C@@H](O)[C@H](O)[C@H]1O)CC1(O)CCC(O)C(C)(C)C1CC2 (stereo not given in full)
Potency [1]: inactive
Potency [2]: inactive
Potency [3]: inactive
Potency [4]: 9.22 µM (active)
Potency [5]: inactive

Cc1cc(N2CCCCC2)nc2ccccc12
Potency [1]: inactive
Potency [2]: inactive
Potency [3]: inactive
Potency [4]: inactive
Potency [5]: inactive
